Measured values from PubChem BioAssay.
Active and inactive are the calls of the source.

Assays:
[1] = tested on: Human papillomavirus type 1a protein E7 (residues 44-93); test: HPV1a E7 fragment binders on microarrays, primary screen, biochemical, small-molecule microarray, residues 44-93, 635 nm fluorescence (AID 1108); details: small-molecule microarray binding, fluorescence 635 nm; higher = more signal;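 further: E7 fragment applied at 1 µg/mL in TBST for 1 h at 4 C; score combines spot fluorescence with its signal to noise ratio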
[2] = modulators of HCV replicon luciferase signal, primary screen, HCV replication inhibitor project, Huh7 cells, luciferase reporter (AID 1109); details: 48 h, higher = more signal;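 further: huh7 hepatoma cells harbouring a luciferase neomycin HCV replicon reporter; luciferase luminescence as measure of HCV replicon replication; test concentration not given here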
[3] = molecular target: Left-right determination factor 2 (Homo sapiens) (UniProt O00292); test: LEFTY2 binders on small-molecule microarrays, primary screen, biochemical, small-molecule microarray, 635 nm fluorescence scan (AID 1110); details: LEFTY2 binding, higher = more signal
Chain of Left-right determination factor 2 (Homo sapiens) (O00292 whole entry, looked up): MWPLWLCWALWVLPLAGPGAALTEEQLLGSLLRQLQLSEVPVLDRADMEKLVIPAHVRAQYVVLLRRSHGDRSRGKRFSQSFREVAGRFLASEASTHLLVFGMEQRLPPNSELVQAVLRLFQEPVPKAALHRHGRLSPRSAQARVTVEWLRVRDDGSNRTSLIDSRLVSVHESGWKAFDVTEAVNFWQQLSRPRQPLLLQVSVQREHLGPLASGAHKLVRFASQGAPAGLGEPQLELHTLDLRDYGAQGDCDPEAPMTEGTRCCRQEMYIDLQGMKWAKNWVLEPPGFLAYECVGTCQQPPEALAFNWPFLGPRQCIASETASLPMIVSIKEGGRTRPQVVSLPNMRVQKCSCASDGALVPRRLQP

[4] = molecular target: Calmodulin-1 (Homo sapiens) (UniProt P0DP23); test: CALM1 binders on microarrays, EGTA buffer, profiling panel, biochemical, small-molecule microarray, Cy5-labelled CALM1 (AID 1111); details: Cy5-CALM1 binding fluorescence, higher = more signal;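 further: labelled calmodulin applied in Tris saline Tween buffer holding calcium plus EGTA and DTT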
[5] = molecular target: Calmodulin-1 (Homo sapiens) (UniProt P0DP23); test: calcium-bound CALM1 binders on microarrays, profiling panel, artefact control for SMM control-protein annotation, biochemical, small-molecule microarray, Cy5-labelled CALM1, plus calcium (AID 1112); details: Cy5-CALM1 binding fluorescence, higher = more signal;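 further: score merges spot fluorescence with signal to noise from triplicate slides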
[6] = small-molecule microarray binders of probe aWnt5a, primary screen, biochemical, biotinylated probe, 635/667 nm fluorescence (AID 1113); details: higher = more signal;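 further: score merges 667 nm fluorescence intensity with signal-to-noise per printed feature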
[7] = small-molecule microarray binders of probe aShh, primary screen, biochemical, biotinylated probe, 635/667 nm fluorescence (AID 1114); details: higher = more signal;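 further: probe is biotin-labelled aShh protein from a stem cell growth factor screen; measures binding of labelled protein to compounds printed on the slide; score merges feature fluorescence at 667 nm with signal-to-noise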
[8] = small-molecule microarray binders of probe aNog, primary screen, biochemical, biotinylated probe, 635/667 nm fluorescence (AID 1115); details: higher = more signal;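 further: probe is biotinylated aNog protein used at 0.15 µg/mL for 1 h at 4 C; z-score combines 667 nm fluorescence of each spot with its signal to noise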
[9] = molecular target: Torsin-1A-interacting protein 1 (Homo sapiens) (UniProt Q5JTV8); test: LAP1 binders from COS7 cell lysate, primary screen, small-molecule microarray, 635/667 nm fluorescence (AID 1116); details: COS7-hLAP1 lysate binding, 635 nm fluorescence, higher = more signal
Chain of Torsin-1A-interacting protein 1 (Homo sapiens) (Q5JTV8 whole entry, looked up): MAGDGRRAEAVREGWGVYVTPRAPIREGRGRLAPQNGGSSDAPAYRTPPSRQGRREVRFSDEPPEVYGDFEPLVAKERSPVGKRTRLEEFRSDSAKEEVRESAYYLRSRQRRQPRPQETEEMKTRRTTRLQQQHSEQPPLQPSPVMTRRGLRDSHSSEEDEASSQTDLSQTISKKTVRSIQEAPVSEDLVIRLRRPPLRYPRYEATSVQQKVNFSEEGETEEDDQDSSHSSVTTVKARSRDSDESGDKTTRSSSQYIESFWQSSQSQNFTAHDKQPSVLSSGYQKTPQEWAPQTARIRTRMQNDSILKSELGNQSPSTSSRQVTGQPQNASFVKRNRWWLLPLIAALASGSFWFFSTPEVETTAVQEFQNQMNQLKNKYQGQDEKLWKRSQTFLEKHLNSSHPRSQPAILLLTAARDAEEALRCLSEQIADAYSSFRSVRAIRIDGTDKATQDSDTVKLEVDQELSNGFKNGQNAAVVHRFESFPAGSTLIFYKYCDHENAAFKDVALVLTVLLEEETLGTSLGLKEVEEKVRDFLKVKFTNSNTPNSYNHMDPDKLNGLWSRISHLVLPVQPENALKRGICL

[10] = molecular target: Alpha-bungarotoxin (Bungarus multicinctus) (UniProt P60615); test: alpha-bungarotoxin binders on microarray, profiling panel, artefact control for SMM control protein annotation, biochemical, small-molecule microarray, Alexa647 label, 635/667 nm fluorescence (AID 1117); details: alpha-BTX-A647 binding fluorescence, higher = more signal
Chain of Alpha-bungarotoxin (Bungarus multicinctus) (P60615 whole entry, looked up): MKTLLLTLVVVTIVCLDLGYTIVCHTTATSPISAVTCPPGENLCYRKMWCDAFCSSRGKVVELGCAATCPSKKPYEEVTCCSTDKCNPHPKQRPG

[11] = molecular target: Albumin (Bos taurus) (UniProt P02769); test: bovine serum albumin binders on microarray, profiling panel, artefact control for SMM control protein annotation, biochemical, small-molecule microarray, Alexa647 label, 635/667 nm fluorescence (AID 1118); details: BSA-A647 binding, fluorescence 635 nm, higher = more signal;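 further: score merges 667 nm emission intensity and signal-to-noise per printed compound spot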
Chain of Albumin (Bos taurus) (P02769 whole entry, looked up): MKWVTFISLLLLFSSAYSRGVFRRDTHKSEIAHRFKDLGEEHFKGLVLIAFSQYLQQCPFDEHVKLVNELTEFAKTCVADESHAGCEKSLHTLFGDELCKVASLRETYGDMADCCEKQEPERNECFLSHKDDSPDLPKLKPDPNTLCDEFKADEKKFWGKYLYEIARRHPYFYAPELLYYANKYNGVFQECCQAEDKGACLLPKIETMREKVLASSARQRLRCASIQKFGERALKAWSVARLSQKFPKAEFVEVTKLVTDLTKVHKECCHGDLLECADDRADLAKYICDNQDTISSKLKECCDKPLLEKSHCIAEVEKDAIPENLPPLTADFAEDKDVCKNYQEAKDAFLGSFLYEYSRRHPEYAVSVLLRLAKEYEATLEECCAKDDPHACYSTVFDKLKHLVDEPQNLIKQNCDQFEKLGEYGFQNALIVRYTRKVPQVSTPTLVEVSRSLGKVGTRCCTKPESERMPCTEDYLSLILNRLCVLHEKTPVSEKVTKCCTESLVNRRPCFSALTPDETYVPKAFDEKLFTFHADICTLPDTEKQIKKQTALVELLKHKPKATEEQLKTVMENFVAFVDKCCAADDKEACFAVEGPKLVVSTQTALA

[12] = small-molecule microarray binders of probe aXIP, primary screen, biochemical, NeuroSMM set, 635/667 nm fluorescence (AID 1119); details: higher = more signal, called active from +8 up or from −8 down;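 further: probe is the protein aXip251-270 applied at 1 µg/mL to compound-printed slides; binding of probe to printed compounds measured as 667 nm fluorescence plus signal to noise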
[13] = small-molecule binders of probe aNOTCH3, primary screen, biochemical, small-molecule microarray, 635/667 nm fluorescence (AID 1120); details: higher = more signal;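 further: probe is a biotin-tagged antibody raised against NOTCH3 rather than NOTCH3 protein; score merges spot fluorescence near 667 nm with spot signal to noise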
[14] = small-molecule binders of probe aNOTCH2, primary screen, biochemical, small-molecule microarray, 635/667 nm fluorescence (AID 1121); details: higher = more signal;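 further: score merges feature fluorescence read at 667 nm with its signal to noise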
[15] = molecular target: Carbonic anhydrase 2 (Homo sapiens) (UniProt P00918); test: CAII small-molecule binders, profiling panel, biochemical, small-molecule microarray, Alexa647-labelled CAII (AID 1122); details: CAII-A647 binding fluorescence, higher = more signal
[16] = COS7 lysate on small-molecule microarray, probe aHis, 635 nm (AID 1123); details: COS7 cell lysate, fluorescence, higher = more signal;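 further: z-score combines 667nm fluorescence intensity with signal-to-noise per printed compound spot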
[17] = compound binding in COS7 lysate, probe aLAP1, primary screen, cell lysate, small-molecule microarray (AID 1124); details: probe aLAP1, fluorescence, higher = more signal;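 further: lysate comes from COS7 cells expressing LAP1 and is applied at 0.3 µg/mL; score merges spot fluorescence near 667 nm with signal-to-noise over triplicate slides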
[18] = tested on: Sam68 (KHDRBS1); test: Sam68 small-molecule binders, primary screen, biochemical, small-molecule microarray, 635 nm fluorescence (AID 1125); details: small-molecule microarray binding, higher = more signal;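 further: score merges 667 nm channel intensity with signal to noise over triplicate slides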
[19] = tested on: Chordin-like protein 2 (CHRDL2); test: CHRDL2 small-molecule binders, primary screen, biochemical, small-molecule microarray, 635 nm fluorescence (AID 1126); details: small-molecule microarray binding, fluorescence 635 nm; higher = more signal;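 further: printed compound slides probed with Chrdl2 protein at 4 µg/mL for 1 h at 4 C; score merges 667 nm emission intensity with signal to noise over three replicate slides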
[20] = molecular target: Concanavalin-A (Canavalia ensiformis) (UniProt P02866); test: ConA small-molecule binders, primary screen, artefact control for SMM control protein annotation, biochemical, small-molecule microarray, Alexa647 label, 635 nm (AID 1127); details: ConA-A647 binding fluorescence, higher = more signal;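 further: z combines 667 nm emission intensity with signal-to-noise across three replicate slides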
Chain of Concanavalin-A (Canavalia ensiformis) (P02866 whole entry, looked up): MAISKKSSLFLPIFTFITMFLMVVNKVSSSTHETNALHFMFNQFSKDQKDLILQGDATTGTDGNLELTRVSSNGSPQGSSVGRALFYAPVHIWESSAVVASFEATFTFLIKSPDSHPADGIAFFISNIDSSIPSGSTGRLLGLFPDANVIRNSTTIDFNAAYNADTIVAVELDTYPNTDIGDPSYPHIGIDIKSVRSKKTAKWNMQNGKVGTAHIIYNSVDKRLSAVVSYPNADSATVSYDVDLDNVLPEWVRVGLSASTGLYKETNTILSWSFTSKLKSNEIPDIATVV

Row | Structure (SMILES) | composite z-score [1] | z-score [2] | composite z-score [3] | composite z-score [4] | composite z-score [5] | composite z-score [6] | composite z-score [7] | composite z-score [8] | composite z-score [9] | composite z-score [10] | composite z-score [11] | composite Z-score [12] | composite z-score [13] | composite z-score [14] | composite z-score [15] | composite z-score [16] | composite z-score [17] | composite z-score [18] | composite z-score [19] | composite z-score [20]
1 | C=C(CCCC)C(=O)CC[C@H](OC(C)=O)c1ccc(CO)o1 | 0.478 | -0.72 | -0.0361 | -0.933 | -1.06 | -0.0182 | 0.13 | -0.196 | 1.43 | -0.28 | -0.471 | 0.304 (inactive) | 0.0701 | -0.117 | 0.637 | 0.136 | 0.164 | 0.865 | -0.149 | -0.0156
2 | C=C(COC)C(=O)CC[C@@H](OC(=O)c1ccccc1-c1ccccc1C(=O)O)c1ccc(CO)o1 | 0.512 | -4.48 | 1.01 | 1.63 | 0.417 | -0.256 | -0.34 | -0.251 | 0.709 | 0.206 | -0.651 | 0.082 (inactive) | -0.154 | -0.0817 | 0.309 | 1.77 | 0.447 | 0.504 | 1.24 | 0.865
3 | COC(=O)[C@@]1(Cc2ccc(OC)cc2)[C@H]2c3cc(C(=O)N(C)C)n(Cc4ccc(OC)c(OC)c4)c3C[C@H]2CN1C(=O)c1ccccc1 | 1.46 | -1.09 | 0.0549 | 1.8 | 1.08 | 0.294 | 0.173 | 1.03 | 1.15 | 1.73 | 0.857 | -0.327 (inactive) | 0.391 | 0.218 | 0.587 | 3.17 | 0.457 | 1.29 | -0.885 | 0.96
4 | CO[C@H]1O[C@H](CO)[C@@H](OC(=O)Nc2ccc(C(F)(F)F)cc2)[C@H](OC(=O)Nc2ccccc2)[C@@H]1OC(=O)Nc1ccccc1 | 1.34 | 0.0041 | 0.003 | 1.08 | -0.778 | 0.0887 | -0.102 | -0.305 | 1.01 | 0.462 | 0.533 | 0.291 (inactive) | 0.217 | 0.0405 | 0.527 | 2.31 | -0.0098 | 1.29 | -0.28 | 1.16
5 | COCCCNC(=O)[C@@]1(Sc2ccc(C)cc2)CC(=O)N(Cc2ccccc2)[C@@H]1c1ccc(CO)cc1 | 0.0655 | -1.29 | -0.993 | -0.488 | -0.58 | -0.0221 | -0.0324 | 0.336 | -0.36 | -0.941 | 0.146 | 0.201 (inactive) | -0.689 | -0.134 | 0.534 | 2.54 | 0.378 | 0.0145 | -0.21 | -0.668
6 | O=C1C2C=CC(C(O)c3ccc(B(O)O)cc3)N(Nc3ccc([N+](=O)[O-])cc3)C2C(=O)N1c1ccccc1 (stereo not given) | 1.38 | -4.39 | 0.528 | 0.394 | 0.218 | -0.0107 | -0.0146 | 0.46 | 0.151 | 0.435 | 0.832 | 0.142 (inactive) | 0.172 | -0.0439 | 0.654 | 2.02 | 0.588 | 1.32 | 0.262 | 0.738
7 | C=CCC(OC(C)=O)[C@@H]1[C@@H](N(Cc2ccc(-c3cccc(C(F)(F)F)c3)o2)C(=O)Cc2ccc(OC)cc2)c2cc(OCCCO)ccc2N1C(=O)Cc1ccc(OC)cc1 (stereo not given in full) | -0.641 | -1.46 | -0.606 | -0.503 | -1.26 | -0.203 | -0.0035 | -0.196 | -0.347 | -0.132 | 0.478 | -0.784 (inactive) | -0.193 | -0.193 | 0.158 | 0.043 | -0.39 | -0.399 | 0.292 | -0.947
8 | COC(=O)[C@@]1(Cc2ccccc2)[C@H]2c3cc(C(=O)N(C)C)n(Cc4cc(F)c(F)c(F)c4)c3C[C@H]2CN1C(=O)c1ccccc1 | 1.28 | -1.87 | -0.762 | 1.39 | 0.449 | 0.216 | 0.415 | 1.79 | 0.845 | 0.517 | 1.04 | -0.389 (inactive) | 0.692 | 0.289 | 0.656 | 2.8 | 0.525 | 1.32 | -0.801 | 0.953
9 | Cn1c2c(c3ccccc31)C(=O)C1NC2C=CC1(C)C(=O)OCc1ccccc1 (stereo not given) | -0.369 | -0.836 | -1.71 | 0.682 | 1.13 | -0.0887 | 0.123 | 0.771 | 1.38 | 1.92 | 0.445 | -0.0597 (inactive) | -0.242 | -0.166 | 0.682 | 1.77 | 1.46 | 1 | -2.55 | 0.909
10 | CCOC(=O)C1=CC[C@@H](c2ccccc2)N(S(=O)(=O)c2ccc(C)cc2)[C@H]1c1ccc(C#N)cc1 | 1.2 | -2.11 | -0.266 | 1.95 | 1 | -0.0236 | 0.385 | 0.621 | 1.48 | 1.84 | 0.801 | 0.662 (inactive) | 0.116 | -0.0158 | 0.356 | 1.56 | 0.791 | 1.33 | -1.25 | 1.12
11 | C=CC[C@@]1(C(N)=O)N=C(c2ccc(OCCCO)cc2)O[C@@H]1c1ccccc1N=[N+]=[N-] | -0.42 | 1.51 | 0.362 | -0.151 | -0.471 | 0.0825 | -0.148 | 1.1 | 2.04 | 0.673 | 0.225 | -0.56 (inactive) | 0.116 | 0.468 | 0.555 | 1.64 | 1.82 | 0.934 | 1.16 | 0.126
